Bioassay records: PubChem, National Center for Advancing Translational Sciences (NCATS)
The entries come from a sample that favours hits as a whole.
Pf Dd2 growth = qHTS Primary assay for Inhibitors of Plasmodium falciparum Dd2 growth in vitro; P. falciparum Dd2 growth, SYBR Green, 72 h; 4.3% of 120,000 active; Potency, µM (top dose mostly 28.9 µM), for the others: top-dose activity, negative = inhibition, usual class: inhibitors; active means well fitted inhibition curve with a large enough effect;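 further: plate controls were DMSO vehicle for no effect and reference drug for full effect; nearly all actives have a fitted effect of over 65% in size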
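Infected erythrocytes (Dd2, 0.3% parasitemia, 2.5% hematocrit final) are added to compound in RPMI-1640/Albumax II medium, grown 72 h at 37C in low oxygen, then lysed with saponin/Triton-X containing SYBR Green and read by fluorescence.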
Starred values were filed as active, the others as inactive; i = inactive; [ ] = dose if it differs, or a comment. Potency means the concentration at half of the fitted maximal effect.

SMILES | Pf Dd2 growth
COCCC(=O)N1CCCC(C(=O)N2CCN(c3ccccn3)CC2)CCNC(=O)CC1 (stereo unspecified) | 6%
O=C(Nc1cccc(C(F)(F)F)c1)O[C@@H]1CO[C@H]2[C@@H]1OC[C@@H]2NS(=O)(=O)c1cccc2cccnc12 | -22%
COc1ccc2nc3n(c2c1)[C@@H](CNCc1ccc(C#N)cc1)COC3 | i
CCc1nnc2ccc(NC(C)C)nn12 | 2%
CCCNC(=O)C(NC(=O)c1ccc(C)cc1)C1CCN(C(=O)c2ccc(F)cc2)CC1 (stereo unspecified) | i
O=C(Cn1cccc1-c1nc(-c2ccccc2)no1)N1CCN(c2ccccc2)CC1 | 17%
O=C(c1ccccn1)N1CCC2(CC1)CC(OCC1CC1)CCO2 (stereo unspecified) | 26%
O=C(CCC1CCCC1)N1CCC2(CC1)CC(N(Cc1ccc(F)cc1)C1CC1)CCO2 (stereo unspecified) | 3.5µM*
CC(=O)NC1(C)CCN(Cc2cccc(-c3cccc(Cl)c3)c2)C1 (stereo unspecified) | -14%[44.1 µM]
CCOC(=O)C1(Cc2cccc(C(F)(F)F)c2)CCN(Cc2cc(C(C)C)n[nH]2)CC1 | 7.1µM*
CN(C)[C@@H]1CN(C(=O)C2CCCC2)CC[C@@H]1CO | -11%
O=C(NCc1ccc(Cl)cc1)c1cc2ccc3cccnc3c2[nH]1 | -17%
Cc1ccc(C(C)CCN2CCC(N3CCC(C(=O)NC4CC4)CC3)CC2)o1 (stereo unspecified) | -13%
Cc1ccc(CN(C)C(=O)c2coc(COc3ccc4c(c3)OCO4)n2)o1 | -18%
Cc1nnc2n1CCC(N(C)C(=O)NCCc1ccccc1)CC2 (stereo unspecified) | 0%
COc1cccc(C(=O)N2CCC(n3cc(-c4nc(C)no4)nn3)CC2)c1 | 49%
CNS(=O)(=O)c1ccc(CCC(=O)N2Cc3nnc(C)n3C(C)C2)cc1 (stereo unspecified) | -16%
Cc1ccccc1Cn1c(SCc2ccc(C(=O)NC3CCCCC3)cc2)nc2ccncc21 | -17%
CC1(c2ccccc2)N(Cc2ccccc2F)C(=O)OC12CCN(Cc1ccc(C#N)cc1)CC2 (stereo unspecified) | -23%
COc1cc(CN2CC[C@H](CNC(=O)C3CC3)[C@H](N(C)C)C2)ccc1F | -3%
CO[C@H]1C(=O)N(C2CCN(S(=O)(=O)Cc3ccccc3)CC2)[C@H]1c1ccncc1 | 11%
O=C(c1cnc2ccccc2c1)N1CC[C@H](N2CCOCC2)[C@H](CCCO)C1 | 16%
COCCC(=O)N[C@H]1C[C@@H](c2nc(-c3ccc(OC(F)(F)F)cc3)no2)N(C)C1 | -16%[44.1 µM]
CCN(CC)S(=O)(=O)c1ccc(NC(=O)c2c(C)oc3ncnc(N4CCCCC4)c23)cc1 | 32%
CC(=O)N1CCc2c(sc3c2c(=O)n(-c2cccc(Cl)c2)c(=O)n3Cc2ccc(F)cc2Cl)C1 | 11µM*
SMILES | Pf Dd2 growth
Cc1ccc(-c2nc3ccc(Cl)cn3c2Nc2ccccc2C)s1 | -1%
Cc1nn(C)c2nc(NCCCC3CCOC3)sc12 (stereo unspecified) | 1%
CCOc1ccc(CN2CCc3nc(N4CCOCC4)[nH]c(=O)c3CC2)cc1OC | 6%[5.79 µM]
COc1cccc(CN2Cc3c(CN(C)Cc4ccccc4)nnn3CCC2=O)c1 | 10µM*
CC(C)c1nc2c(c(-c3ccc(O)cc3)n1)CCN(Cc1cccc3ccccc13)CC2 | 3.2µM*
Cc1ccc(SCCN(C)c2cc(C3CC(O)C3)nc(N)n2)cc1 (stereo unspecified) | 5.6µM*
CCn1nc(C)cc1C(=O)NCc1cccnc1Oc1ccccc1C | -14%
CN(C)C(C(=O)N1CCSCC1)c1ccc(F)cc1 (stereo unspecified) | -6%
COC1CN(c2ccc(C)cc2)C12CCN(C(=O)C1CCCC1)CC2 (stereo unspecified) | -5%
CCC(CC)NC(=O)c1c(OCC2CC2)cc(=O)n2c1CCCCC2 | 73%
CCOc1ccccc1NC(=O)Nc1nnc(N2CCCCCC2)s1 | -26%
CCc1cc(=O)n(CC(=O)Nc2cc(OC)c(OC)c(OC)c2)c(-c2ccccc2)n1 | 11µM*
CNCc1ccccn1 | 3%[44.1 µM]
CCCCCCNc1ncnc2c1sc1nc(N3CCOCC3)c3c(c12)CCCC3 | 8.9µM*
Cc1cn2nc(C(=O)N3CCCCC3)cc2c(N(C)Cc2ccccc2)n1 | 7.1µM*
COCc1nncn1C1CCN(C(=O)c2cc(F)ccc2Cl)CC1 | -9%
O=C1NCCCCCCN(C(=O)c2ccc3ccccc3n2)[C@H]2CCC[C@@H]12 | 0%
CC(=O)N1C[C@H](NC(=O)c2cc(=O)[nH]c3cc(F)ccc23)[C@@H](C2CC2)C1 | -19%
Cc1cc(S(=O)(=O)N2C[C@@H](F)C[C@H]2C(=O)N2CCc3ccccc3C2)ccc1Cl | 2%
O=C(c1nccc2ccccc12)N1C[C@@H](CO)[C@H](c2ccccn2)C1 | -12%
Cc1ccc(CN2CCC[C@H]2C(=O)N2CCCCCCNC(=O)CC2)o1 | i
Cc1ccc(Nc2nnc(-c3ccc(C)c(S(=O)(=O)N4CCN(C)CC4)c3)c3ccccc23)c(C)c1 | 7.9µM*
COC[C@H]1CCCN1C(=O)CC[C@H]1CNC(=O)[C@@H]2[C@@H](CCN2Cc2ccccc2)N1C | 14%[44.1 µM]
CC(=O)NCC(=O)N1Cc2ccccc2CC2(CCN(CC3CCOCC3)C2)C1 (stereo unspecified) | 4%
CCNC(=O)[C@@H]1C[C@H](NC(=O)CO)CN1Cc1cc(C2CCCCC2)no1 | 8%
SMILES | Pf Dd2 growth
CCS(=O)(=O)N1CCC(N2C(=O)C3(CCCC3)C2c2ccccc2)CC1 (stereo unspecified) | i
COc1ccc(Cn2c(C(=O)O)c(CNC3CCCC3)c3ccc(C)cc32)cc1 | 61%
CC(C)(C)c1csc(NC(=O)Cn2nc3c(cc2=O)CCCC3)n1 | i
O=C(Cc1ccc(Cl)cc1)N1CCC2(CC1)CN(C1CCC1)CC2CO (stereo unspecified) | 8.9µM*
CS(=O)(=O)N1CCC(OC2CCN(C(=O)Nc3ccccc3F)CC2)CC1 | i
CC1=C[C@@H](CO)[C@H](C(C)C)C[C@H]1Cc1nnc(-c2ccncc2)o1 | i
CC(C)c1ccc(CN2CCc3ncc(C(=O)Nc4ccccc4)n3CC2)cc1 | 13µM*
CN(C)C1CCN(c2nccc(C3(c4ccccc4Cl)CCNCC3)n2)C1 (stereo unspecified) | -25%
CC(=O)N1c2ccccc2CC1c1nc(C(C)C)no1 (stereo unspecified) | 12%[5.79 µM]
CN1C(=O)CCC2(CNC(=O)c3ccsc3)CCC=C12 (stereo unspecified) | 10%
COc1ccc(NC(=O)c2cnc3c(c2)N(c2ccccc2OC)CCC3)cn1 | 6.3µM*
CCOc1ccc(C(=O)Nc2cc3c(cc2N2CCCC2)n(C)c(=O)c(=O)n3C)cc1OCC | -16%
COCC1CN(C(C)=O)CC12CCN(C(=O)Cc1ccc(OC)cc1)CC2 (stereo unspecified) | i
O=c1n(-c2ccc(F)cc2F)nc2n1CCN(Cc1ccc(C(F)(F)F)cc1)C2 | i
COc1cccc(CN2CCN3C(=O)N(Cc4ccccn4)C[C@H]3C2)c1 | -4%[44.1 µM]
NCC(=O)N1Cc2ccccc2CC2(CCN(CC3CCNC3)C2)C1 (stereo unspecified) | 15%
COc1ccc(CN2C[C@@H]3C(=O)N(Cc4ccc5c(c4)OCO5)C(=O)[C@@H]3C2)c(OC)c1 | i
Cc1ccc(C2Cn3nnc(-c4nc(-c5ccc(F)c(F)c5)no4)c3CO2)c(C)c1 (stereo unspecified) | i
